The values below come from PubChem BioAssay (NCATS).

Inconclusive results are not listed. The list shows a part of the results. A call without a number means that no potency is given here. Calls of active or inactive are those of the source. Unless noted, calls follow the shape of the dose curve; as a rule, active = well fitted curve in the direction sought with a large enough effect; inconclusive = small, poorly fitted or top-dose-only effect, or another doubt; inactive = no such curve, though single readings can be large; an effect the other way counts as inactive or inconclusive.

Assay [1] addresses Mitogen-activated protein kinase 10 (Mus musculus) (UniProt Q61831). Kind of assay: JNK3 AlphaScreen Assay (AID 530; active = well fitted curve in either direction with a large enough effect, not every such curve was filed as active;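 also: kinase came from lysate of stimulated human HepG2 cells; signal reports phosphorylation of biotinylated GST-cJun 1-79 at Ser73 with 10 µM ATP; series mostly up to about 57 µM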). The procedure, abridged:
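Phosphorylation of biotinylated GST-cJun(1-79) at Ser73 is measured by AlphaScreen proximity luminescence. Enzyme is JNK3 in HepG2 lysates activated with interleukin-1beta and tumor necrosis factor alpha; ATP is 10 uM final.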
(Alpha assays give light when donor and acceptor beads are brought close together.)

The target in assay [2] is Cytochrome P450 3A4 (Homo sapiens) (UniProt P08684). Briefly: qHTS Assay for Activators of Cytochrome P450 3A4 (AID 885). Also: nearly all actives have a fitted effect of over 65% in size. The procedure, abridged:
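Activators are scored by enhanced luminescence from CYP3A4 conversion of luciferin-PPXE (25uM, equal to KM) to luciferin, after 60 min at RT with an NADPH-regenerating system.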
A general note: In qHTS, concentration-response curves come from the screen itself.

Assay [3] shares this target. Kind of assay: qHTS Assay for Inhibitors and Substrates of Cytochrome P450 3A4 (AID 884). Also: potency is read from the fitted curve at half-maximal effect; nearly all actives have a fitted effect of over 50% in size. The essentials: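 Luminescent readout of luciferin produced by CYP3A4 (20 nM) dealkylation of Luciferin-PPXE, 25 uM (its KM). NADPH-driven reaction ran 60 min at RT after 10 min compound preincubation; data scaled to 57 uM ketoconazole as 100% inhibition.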
Assay [4] concerns the target DNA dC->dU-editing enzyme APOBEC-3G (Homo sapiens) (UniProt Q9HC16). Briefly: qHTS for inhibitors of Vif-A3G interactions: Validation (AID 588379). The essentials: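 Yellow fluorescence (Ex 488, Em 500-530) of Vif-coexpressing HeLa A3G-eYFP cells, scanned by Acumen cytometer, reports blocked A3G degradation. Cells plated at 700/well overnight at 37 deg C before compound addition, then a further overnight compound incubation at 37 deg C.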

The target of assay [5] is Lethal(3)malignant brain tumor-like protein 1 (Homo sapiens) (UniProt Q9Y468). Kind of assay: qHTS Assay for the Inhibitors of L3MBTL1: Hit Validation (AID 540279). Also: potency is read from the fitted curve at half-maximal effect; nearly all actives have a fitted effect of over 70% in size. As to conditions: L3MBTL1 methyl-lysine binding inhibition, biochemical qHTS. The essentials: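 AlphaScreen competition format: 50 nM L3MBTL1 preincubated 30 min at room temperature with 75 nM biotinylated H3(1-15)K9me1 peptide, then compounds added for 30 min, then streptavidin donor and nickel chelate acceptor beads (10 ug/mL final) for 30 min dark.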

The nature of assay [6]: qHTS Assay for the Inhibitors of L3MBTL1: Hit Validationin AlphaScreen Counterscreen (AID 602224). The procedure, abridged:
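Signal loss here marks AlphaScreen interference, not L3MBTL1 binding. The readout uses a 1 nM biotin-His6 linker between streptavidin donor and Ni-chelate acceptor beads (10 ug/mL each), with 15 min compound preincubation and 30 min dark incubation.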

Assay [7] deals with DNA polymerase iota (Homo sapiens) (UniProt Q9UNA4). Kind of assay: qHTS for Inhibitors of Polymerase Iota: Confirmatory Assay for Cherry-picked Compounds (AID 720496). Also: potency is read from the fitted curve at half-maximal effect. As to conditions: Pol iota primer extension, TAMRA/BHQ fluorescence. The procedure, abridged:
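10 nM Pol iota + cpd, 15 min RT; start w/ 50 nM (final) TAMRA reporter/BHQ-2 template primer substrate; ex 525/em 598 nm read at 0 and 10 min kinetic.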

In assay [8] the target is Cytochrome P450 2C19 (Homo sapiens) (UniProt P33261). Briefly: qHTS Assay for Inhibitors and Substrates of Cytochrome P450 2C19 (AID 899). Also: potency is read from the fitted curve at half-maximal effect; nearly all actives have a fitted effect of over 60% in size. The procedure, abridged:
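Human CYP2C19 (5nM) with Luciferin-H EGE at 10uM (its KM) in 50mM KPO4 was preincubated with compound for 10 min at 37C. NADPH regeneration started a 60 min 37C reaction. Luciferin was read by luminescence, normalized to 57uM ketoconazole.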

Assay [9] deals with Bifunctional 3'-5' exonuclease/ATP-dependent helicase WRN (Homo sapiens) (UniProt Q14191). Kind of assay: qHTS for Inhibitors of WRN Helicase: Confirmatory Assay for Cherry-picked Compounds. (AID 720497). Also: potency is read from the fitted curve at half-maximal effect; nearly all actives have a fitted effect of over 65% in size. The essentials:
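Confirmatory retest of cherry-picked hits in 1536-well format. Enzyme (20 nM final) sat with compound for 15 min at room temperature before forked duplex substrate (100 nM) and ATP (2 mM) were added, and unwinding was followed kinetically by red fluorescence.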

Assay [10] addresses RecQ-like DNA helicase BLM (Homo sapiens) (UniProt P54132). Briefly: qHTS for Inhibitors of WRN Helicase: BLM Helicase Counterscreen for WRN Inhibitors (AID 720503). Also: nearly all actives have a fitted effect of over 60% in size. The essentials: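 1 nM BLM, Tris pH 8.0/NaCl/MgCl2/DTT/Tween-20; cpd preinc 15 min RT; start w/ 100 nM DNA + 2 mM ATP final; fluorescence (ex 525/em 598) two reads 15 min apart; normalized to enzyme-free and DMSO controls.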

The target of assay [11] is Flap endonuclease 1 (Homo sapiens) (UniProt P39748). Briefly: qHTS Assay for the Inhibitors of FEN1: Confirmatory Assay for Cherry-picked Compounds (AID 720498). Also: potency is read from the fitted curve at half-maximal effect; nearly all actives have a fitted effect of over 60% in size. As to conditions: FEN1 flap cleavage, TAMRA/BHQ2 fluorogenic DNA substrate. The essentials: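 Human FEN1 (10 nM reagent) was preincubated with compounds for 15 min at room temperature, then 50 nM final double-flap DNA substrate (5'-TAMRA flap, BHQ-2 quencher strand) was added. Fluorescence (ex 525/em 598 nm) was read at 0 and 15 min.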
Flap endonuclease 1 (Homo sapiens), sequence (P39748 whole entry, looked up): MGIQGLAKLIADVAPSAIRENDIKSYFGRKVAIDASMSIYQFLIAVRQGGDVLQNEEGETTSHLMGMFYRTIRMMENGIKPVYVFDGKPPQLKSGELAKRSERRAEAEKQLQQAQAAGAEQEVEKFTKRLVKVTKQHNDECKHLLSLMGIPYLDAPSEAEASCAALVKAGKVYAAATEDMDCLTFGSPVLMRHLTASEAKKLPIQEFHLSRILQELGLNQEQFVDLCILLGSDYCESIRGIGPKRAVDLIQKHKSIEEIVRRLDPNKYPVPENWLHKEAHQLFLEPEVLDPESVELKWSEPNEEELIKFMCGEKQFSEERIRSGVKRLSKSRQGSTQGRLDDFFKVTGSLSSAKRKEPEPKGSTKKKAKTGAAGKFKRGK

DNA polymerase iota (Homo sapiens), sequence (Q9UNA4 whole entry, looked up): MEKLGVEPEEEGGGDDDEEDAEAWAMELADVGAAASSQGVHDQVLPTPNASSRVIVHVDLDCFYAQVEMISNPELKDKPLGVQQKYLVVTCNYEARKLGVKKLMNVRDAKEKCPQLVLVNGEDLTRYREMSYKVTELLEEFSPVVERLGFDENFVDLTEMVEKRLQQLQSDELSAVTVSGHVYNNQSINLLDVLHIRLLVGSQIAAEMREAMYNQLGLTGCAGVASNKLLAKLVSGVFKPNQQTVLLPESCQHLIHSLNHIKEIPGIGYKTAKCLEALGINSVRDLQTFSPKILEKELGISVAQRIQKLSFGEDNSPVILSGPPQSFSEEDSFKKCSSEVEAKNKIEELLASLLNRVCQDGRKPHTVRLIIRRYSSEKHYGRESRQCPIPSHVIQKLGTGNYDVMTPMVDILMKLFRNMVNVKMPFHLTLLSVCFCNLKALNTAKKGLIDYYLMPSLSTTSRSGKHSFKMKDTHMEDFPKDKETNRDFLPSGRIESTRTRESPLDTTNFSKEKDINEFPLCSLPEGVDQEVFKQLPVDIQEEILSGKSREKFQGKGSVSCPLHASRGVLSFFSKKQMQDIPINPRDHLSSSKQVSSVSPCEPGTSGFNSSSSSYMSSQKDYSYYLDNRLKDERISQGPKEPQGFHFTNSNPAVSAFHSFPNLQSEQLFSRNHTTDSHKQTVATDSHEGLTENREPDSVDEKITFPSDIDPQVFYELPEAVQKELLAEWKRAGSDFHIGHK
Lethal(3)malignant brain tumor-like protein 1 (Homo sapiens), sequence (Q9Y468 whole entry, looked up): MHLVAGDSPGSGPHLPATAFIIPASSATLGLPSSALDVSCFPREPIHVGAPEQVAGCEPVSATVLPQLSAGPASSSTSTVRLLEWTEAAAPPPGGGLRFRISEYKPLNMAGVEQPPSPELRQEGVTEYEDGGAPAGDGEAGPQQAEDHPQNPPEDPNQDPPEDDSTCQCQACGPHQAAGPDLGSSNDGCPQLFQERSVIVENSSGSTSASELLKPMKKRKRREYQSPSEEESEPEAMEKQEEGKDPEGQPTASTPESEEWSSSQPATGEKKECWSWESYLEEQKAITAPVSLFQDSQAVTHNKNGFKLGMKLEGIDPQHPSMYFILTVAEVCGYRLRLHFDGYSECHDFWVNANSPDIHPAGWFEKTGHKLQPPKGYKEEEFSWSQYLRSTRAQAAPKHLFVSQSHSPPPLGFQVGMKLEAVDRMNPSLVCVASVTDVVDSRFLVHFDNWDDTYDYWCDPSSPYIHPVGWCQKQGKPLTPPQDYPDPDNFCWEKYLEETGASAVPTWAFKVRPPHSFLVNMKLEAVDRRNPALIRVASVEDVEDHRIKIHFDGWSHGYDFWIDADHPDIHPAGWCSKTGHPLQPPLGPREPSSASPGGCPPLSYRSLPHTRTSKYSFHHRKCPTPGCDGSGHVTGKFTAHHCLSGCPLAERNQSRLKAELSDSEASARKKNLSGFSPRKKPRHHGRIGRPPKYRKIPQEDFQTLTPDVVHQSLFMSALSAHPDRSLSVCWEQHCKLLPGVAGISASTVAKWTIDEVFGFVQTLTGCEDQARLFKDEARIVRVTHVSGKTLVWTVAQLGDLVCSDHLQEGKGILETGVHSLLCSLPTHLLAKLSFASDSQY
Cytochrome P450 3A4 (Homo sapiens), sequence (P08684 whole entry, looked up): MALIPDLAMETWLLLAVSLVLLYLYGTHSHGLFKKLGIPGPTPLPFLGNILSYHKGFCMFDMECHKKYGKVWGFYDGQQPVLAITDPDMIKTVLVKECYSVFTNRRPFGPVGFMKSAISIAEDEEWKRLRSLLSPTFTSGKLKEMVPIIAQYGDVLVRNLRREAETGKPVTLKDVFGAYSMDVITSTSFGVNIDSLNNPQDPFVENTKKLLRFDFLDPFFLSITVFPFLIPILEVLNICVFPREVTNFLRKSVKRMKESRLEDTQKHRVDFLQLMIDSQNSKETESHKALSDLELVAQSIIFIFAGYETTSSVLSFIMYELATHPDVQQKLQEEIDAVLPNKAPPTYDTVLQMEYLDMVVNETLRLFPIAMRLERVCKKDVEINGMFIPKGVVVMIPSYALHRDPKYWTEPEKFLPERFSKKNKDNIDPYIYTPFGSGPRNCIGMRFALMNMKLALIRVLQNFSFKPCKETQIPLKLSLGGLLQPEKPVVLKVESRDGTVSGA
DNA dC->dU-editing enzyme APOBEC-3G (Homo sapiens), sequence (Q9HC16 whole entry, looked up): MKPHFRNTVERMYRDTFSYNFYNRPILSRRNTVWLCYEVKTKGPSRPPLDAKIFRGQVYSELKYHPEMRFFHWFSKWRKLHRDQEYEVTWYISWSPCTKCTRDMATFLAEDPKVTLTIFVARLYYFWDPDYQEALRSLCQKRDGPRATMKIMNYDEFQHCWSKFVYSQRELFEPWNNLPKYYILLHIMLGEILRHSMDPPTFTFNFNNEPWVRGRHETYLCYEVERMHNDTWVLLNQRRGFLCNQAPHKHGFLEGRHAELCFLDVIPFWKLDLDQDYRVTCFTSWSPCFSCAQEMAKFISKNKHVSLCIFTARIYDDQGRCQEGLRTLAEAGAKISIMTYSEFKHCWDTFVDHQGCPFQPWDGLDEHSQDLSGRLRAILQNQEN
RecQ-like DNA helicase BLM (Homo sapiens), sequence (P54132 whole entry, looked up): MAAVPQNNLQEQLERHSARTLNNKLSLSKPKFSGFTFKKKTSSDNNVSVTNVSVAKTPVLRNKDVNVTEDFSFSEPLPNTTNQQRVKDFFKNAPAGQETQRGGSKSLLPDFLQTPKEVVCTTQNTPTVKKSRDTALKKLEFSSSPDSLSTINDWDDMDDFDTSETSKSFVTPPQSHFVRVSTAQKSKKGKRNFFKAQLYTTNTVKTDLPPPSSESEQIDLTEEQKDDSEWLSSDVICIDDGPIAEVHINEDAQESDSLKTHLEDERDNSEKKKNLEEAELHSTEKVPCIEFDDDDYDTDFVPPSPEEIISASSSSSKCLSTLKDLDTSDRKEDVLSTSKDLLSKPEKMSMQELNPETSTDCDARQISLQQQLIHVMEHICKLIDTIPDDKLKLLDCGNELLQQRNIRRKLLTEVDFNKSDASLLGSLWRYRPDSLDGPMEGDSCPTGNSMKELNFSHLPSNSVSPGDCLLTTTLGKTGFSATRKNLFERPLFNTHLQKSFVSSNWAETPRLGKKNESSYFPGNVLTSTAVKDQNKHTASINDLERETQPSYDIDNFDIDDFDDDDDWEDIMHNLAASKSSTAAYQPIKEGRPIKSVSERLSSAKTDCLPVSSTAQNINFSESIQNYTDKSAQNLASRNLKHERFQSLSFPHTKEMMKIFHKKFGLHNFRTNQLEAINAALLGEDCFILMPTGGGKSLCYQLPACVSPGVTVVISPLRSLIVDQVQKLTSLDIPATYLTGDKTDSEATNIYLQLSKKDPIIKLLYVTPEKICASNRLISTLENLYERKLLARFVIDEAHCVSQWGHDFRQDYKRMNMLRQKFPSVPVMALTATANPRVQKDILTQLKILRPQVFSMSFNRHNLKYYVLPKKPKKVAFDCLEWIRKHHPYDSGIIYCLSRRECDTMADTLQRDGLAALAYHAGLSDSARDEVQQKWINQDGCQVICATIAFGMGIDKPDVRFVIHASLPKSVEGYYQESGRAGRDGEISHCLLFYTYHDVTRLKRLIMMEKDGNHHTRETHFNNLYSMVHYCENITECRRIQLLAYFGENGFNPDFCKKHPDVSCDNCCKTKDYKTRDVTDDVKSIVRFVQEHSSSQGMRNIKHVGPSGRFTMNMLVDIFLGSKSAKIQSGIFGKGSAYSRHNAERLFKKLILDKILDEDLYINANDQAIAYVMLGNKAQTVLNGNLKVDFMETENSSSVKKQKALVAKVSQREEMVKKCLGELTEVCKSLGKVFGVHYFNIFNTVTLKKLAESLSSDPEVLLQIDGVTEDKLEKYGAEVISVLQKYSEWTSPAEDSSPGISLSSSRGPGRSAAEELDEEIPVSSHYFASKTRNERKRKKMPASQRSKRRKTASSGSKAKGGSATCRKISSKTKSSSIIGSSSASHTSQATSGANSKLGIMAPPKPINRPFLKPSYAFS
Cytochrome P450 2C19 (Homo sapiens), sequence (P33261 whole entry, looked up): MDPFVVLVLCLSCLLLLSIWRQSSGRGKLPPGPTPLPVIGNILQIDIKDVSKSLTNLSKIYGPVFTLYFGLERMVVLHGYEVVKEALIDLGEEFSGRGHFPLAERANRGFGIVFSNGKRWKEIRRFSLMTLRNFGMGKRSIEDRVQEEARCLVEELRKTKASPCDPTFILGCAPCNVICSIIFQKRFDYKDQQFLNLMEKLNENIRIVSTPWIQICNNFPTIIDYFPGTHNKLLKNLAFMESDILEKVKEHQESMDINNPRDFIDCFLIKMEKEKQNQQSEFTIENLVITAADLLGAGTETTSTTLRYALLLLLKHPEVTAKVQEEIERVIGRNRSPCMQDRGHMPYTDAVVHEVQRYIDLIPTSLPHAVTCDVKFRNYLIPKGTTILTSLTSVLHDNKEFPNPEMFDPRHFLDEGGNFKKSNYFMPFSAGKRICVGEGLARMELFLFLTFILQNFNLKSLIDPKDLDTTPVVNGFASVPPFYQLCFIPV

Regarding `CCCCCCN(C(=O)CCCCCN1C(=O)NC(c2ccc(-c3ccccc3)cc2)C(C(=O)OCc2ccccc2)=C1C)C(C(=O)NCCCC)c1ccc(OCC(=O)OC)cc1` (stereo unspecified), the call in assay [1] was inactive. The Potency result in assay [2] is “inactive”.
`COC(=O)[C@H](Cc1ccccc1)NC(=O)[C@H]1C[C@@H]1[C@H](NC(=O)OCc1ccccc1)c1ccccc1`: in [1], the outcome was inactive. Moreover, in [3], the Potency is 7.94 µM (active). The Potency entry in assay [2] is “inactive”.
Take `CC(=O)N1[C@H](Cc2ccccc2)C=C[C@]1(C)C(=O)NCc1cc(F)cc(C(F)(F)F)c1`: the call in assay [1] was inactive. For the same compound, the Potency in assay [3] is 6.31 µM (active). The Potency entry in [2] was “inactive”.
With `CC(=O)N1C2(C=CC1(C)C(=O)NCCN1CCOCC1)CCCCC2` (stereo unspecified), the call in [1] was inactive. In [2], the Potency entry was “inactive”.
In the case of `CC(=O)N1[C@H](C)C=C[C@]1(Cc1ccccc1)C(=O)O`, the result in assay [1] was inactive. In addition, the Potency result in assay [2] is “inactive”.
For the compound `C1CCN2CC3CC(CN4CCCC[C@@H]34)C2C1` (stereo partly specified), the Potency entry in [4] is “inactive”.
For the compound `O=C(COC(=O)c1ccc(F)cc1F)Nc1ncccn1`, the Potency in assay [5] is 5.97 µM (active); in [7] it was 21.2 µM (active). Also, the compound was called inactive in assay [6].
Turning to `COCCNC(=O)[C@H](C)[C@@H]1C[C@@]1(C)[C@@H](NC(=O)OCc1ccccc1)c1ccccc1`, in assay [1], the call was inactive. Also, the Potency result in [2] was “inactive”. In addition, the Potency in assay [8] was 3.16 µM (active).
Regarding `COc1cc([C@@H]2c3cc4c(cc3C(OC3OC5COC(C)OC5C(O)C3O)C3COC(=O)[C@@H]32)OCO4)cc(OC)c1O` (stereo partly specified), the Potency entry in assay [4] was “inactive”.
With `COC(=O)CCCCCN1C(=O)NC(c2ccccc2)C(C(=O)OCc2ccccc2)=C1C` (stereo unspecified), the compound was called inactive in [1]. Moreover, the Potency entry in [2] is “inactive”.
For `CCCCCCN(C(=O)CCCCCN1C(=O)NC(c2ccc([N+](=O)[O-])cc2)C(C(=O)OCc2ccccc2)=C1C)C(C(=O)NCCCC)c1ccc(OCC(=O)OC)c(C(=O)OC)c1` (stereo unspecified), the compound was called inactive in [1]. Also, the Potency entry in [2] is “inactive”.
In the case of `CC1C(=O)OC2CC34C5CC(C(C)(C)C)C36C(OC(=O)C6O)OC4(C(=O)O5)C21O` (stereo unspecified), the Potency result in [4] was “inactive”.
`COC(=O)N1[C@H](Cc2ccccc2)C=C[C@]1(C)C(=O)NCc1ccccn1`: the result in assay [1] was inactive. For the same compound, the Potency result in assay [2] was “inactive”.
For the compound `COc1cccc2c(C)c(C(=O)O)[nH]c12`, the Potency in assay [5] was 5.97 µM (active). The compound was classed as inactive in assay [6].
Regarding `CC(=O)N1CC=CC1(C)C(=O)O` (stereo unspecified), the compound was called inactive in assay [1]. Further, the Potency result in [2] was “inactive”.
`CNC(=O)[C@@H]1C[C@H]1[C@@H](NC(=O)CNC(=O)OCc1ccccc1)c1ccccc1`: the call in [1] was inactive. Further, the Potency entry in [2] is “inactive”.
Consider `CC(=O)N1[C@H](C)C=C[C@]1(Cc1ccccc1)C(=O)NCCc1c[nH]c2ccccc12`, for which, in assay [1], the result was inactive. The Potency result in assay [2] was “inactive”.
Regarding `CCN(C(=O)Cc1nc(N)n[nH]1)C1(C(=O)Nc2ccccc2)CCCCC1`, the Potency in [5] is 26.7 µM (active).
Turning to `CC(C)(C)OC(=O)NCCCCCNC(=O)c1[nH]cnc1C(=O)Nc1nccs1`, the Potency in [5] is 7.52 µM (active). In addition, the compound was called inactive in [6].
`Cn1c2ccccc2c(=O)c2c(=O)n(Cc3ccco3)c(COc3ccccc3)nc21`: the Potency was 7.52 µM (active) in assay [5] and 75.2 µM (active) in [7]. In addition, the outcome in assay [6] was inactive.
With `COCCNC(=O)C1(CC(C)C)C=CCN1C(=O)OC` (stereo unspecified), the compound was called inactive in assay [1]. Further, the Potency result in assay [2] was “inactive”.
For `CC(=O)N1CC=CC1(CC(C)C)C(=O)NCc1ccc(C)o1` (stereo unspecified), the outcome in assay [1] was inactive. Moreover, the Potency entry in assay [2] was “inactive”.
With `CSc1nnc(SCc2nc3sc(C(=O)O)c(C)c3c(=O)[nH]2)s1`, the Potency in assay [5] is 0.532 µM (active); in [7], 18.9 µM (active); in assay [9] it was 13.6 µM (active). The Potency result in [10] was “inactive”.
For `CC(C)NC(=O)[C@H]1C[C@@H]1[C@H](NC(=O)OCc1ccccc1)c1ccccc1`, the compound was called inactive in [1]. For the same compound, the Potency result in assay [2] is “inactive”.
Consider `COc1ccc(Cc2nnc(NC(=O)Cc3cccs3)s2)cc1`, for which the results for the Potency in [5], in assay [7] and in assay [11] were 1.19 µM (active), 16.8 µM (active) and 84.9 µM (active), respectively.
As to `COC(=O)CCCCCN1C(=O)NC(CC2CC2)C(C(=O)OCc2ccccc2)=C1C` (stereo unspecified), the call in assay [1] was inactive. In addition, in assay [2], the Potency entry was “inactive”.
Regarding `Oc1ccc(N=Nc2nccs2)c(O)c1`, the Potency in assay [5] was 16.8 µM (active). Besides, in assay [6], the call was inactive.
As to `COC(=O)N1[C@H](C)C=C[C@]1(Cc1ccccc1)C(=O)NCc1ccc(C)o1`, the outcome in assay [1] was inactive. Also, in [2], the Potency entry was “inactive”.
Regarding `COC(=O)c1ccc(C(/C=C/[C@@H](C)C(=O)N(C)C)NC(=O)OCc2ccccc2)cc1` (stereo partly specified), the compound was classed as inactive in assay [1]. The Potency entry in [2] is “inactive”.
Consider `CC(=O)N1[C@H](C)C=C[C@]1(Cc1ccccc1)C(=O)NCc1ccccn1`, for which the outcome in [1] was inactive. For the same compound, in [2], the Potency entry is “inactive”.
With `CC(C)CC1(C(=O)NCc2ccccn2)C=CCN1C(=O)c1ccccc1` (stereo unspecified), the call in assay [1] was inactive. The Potency result in [2] was “inactive”.
As for `CCCCNC(=O)C(c1ccc(OCC(=O)OC)c(C(=O)OC)c1)N(CCC1=CCCCC1)C(=O)CCCCCN1C(=O)NC(c2ccc(-c3ccccc3)cc2)C(C(=O)OCc2ccccc2)=C1C` (stereo unspecified), the outcome in [1] was inactive. Also, in assay [2], the Potency result is “inactive”.
On to `COC(=O)CNC(=O)C1(CC(C)C)C=CCN1C(=O)c1ccccc1` (stereo unspecified), for which the call in [1] was inactive. The Potency entry in [2] was “inactive”.
In the case of `COCCNC(=O)[C@@]1(Cc2ccccc2)C=C[C@@H](C)N1C(C)=O`, the compound was classed as inactive in [1]. In addition, in [2], the Potency entry was “inactive”.
As for `COC(=O)[C@@]1(C)C=C[C@@H](Cc2ccccc2)N1C(=O)c1ccccc1`, the result in assay [1] was inactive. For the same compound, the Potency entry in assay [2] is “inactive”.
Regarding `COC(=O)[C@@]1(C)C[C@@H]1[C@@H](NC(=O)[C@@]1(C)C[C@@H]1[C@@H](NC(=O)[C@@]1(C)C[C@@H]1[C@@H](NC(=O)[C@@]1(C)C[C@@H]1[C@@H](NC(=O)OCc1ccccc1)c1ccccc1)c1ccccc1)c1ccccc1)c1ccccc1`, the outcome in assay [1] was inactive. Besides, in assay [2], the Potency entry is “inactive”.
